Screening data: PubChem, National Center for Advancing Translational Sciences (NCATS)
Rows were chosen to be rich in hits. Some 3% of all compounds tested hit in one or more screens of this group.
12-LOX inh = blocks human arachidonate 12S-lipoxygenase | P18054 | purified 12hLO, xylenol orange hydroperoxide absorbance | Potency, µM (top dose mostly 108 µM), most hits filed as inhibitors | 1.1% of 580,000 active; active means well fitted inhibition curve with a large enough effect; inconclusive means small, poorly fitted or top-dose-only effect, or another doubt; inactive means no such curve, though single readings can be large or run the other way
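Hydroperoxide product was detected by ferrous iron/xylenol orange as the 573 to 405 nm absorbance ratio. Arachidonic acid at 40 uM (final) was turned over for 30 min at room temperature by 150 nM human 12hLO, pH 7.0 Hepes buffer, after 15 min compound preincubation.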
hERG WT inh = blocks the wildtype human KCNH2 potassium channel. Q12809. U2OS, BacMam KCNH2, thallium flux FluxOr; hits give low values. activity change, % at 1.84 µM. 0.37% of 340,000 active;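 active means maximum activity change below -70%; inconclusive means maximum activity change between -70% and -50%; inactive means maximum activity change above -50%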
Target sequence (Q12809 whole entry, looked up): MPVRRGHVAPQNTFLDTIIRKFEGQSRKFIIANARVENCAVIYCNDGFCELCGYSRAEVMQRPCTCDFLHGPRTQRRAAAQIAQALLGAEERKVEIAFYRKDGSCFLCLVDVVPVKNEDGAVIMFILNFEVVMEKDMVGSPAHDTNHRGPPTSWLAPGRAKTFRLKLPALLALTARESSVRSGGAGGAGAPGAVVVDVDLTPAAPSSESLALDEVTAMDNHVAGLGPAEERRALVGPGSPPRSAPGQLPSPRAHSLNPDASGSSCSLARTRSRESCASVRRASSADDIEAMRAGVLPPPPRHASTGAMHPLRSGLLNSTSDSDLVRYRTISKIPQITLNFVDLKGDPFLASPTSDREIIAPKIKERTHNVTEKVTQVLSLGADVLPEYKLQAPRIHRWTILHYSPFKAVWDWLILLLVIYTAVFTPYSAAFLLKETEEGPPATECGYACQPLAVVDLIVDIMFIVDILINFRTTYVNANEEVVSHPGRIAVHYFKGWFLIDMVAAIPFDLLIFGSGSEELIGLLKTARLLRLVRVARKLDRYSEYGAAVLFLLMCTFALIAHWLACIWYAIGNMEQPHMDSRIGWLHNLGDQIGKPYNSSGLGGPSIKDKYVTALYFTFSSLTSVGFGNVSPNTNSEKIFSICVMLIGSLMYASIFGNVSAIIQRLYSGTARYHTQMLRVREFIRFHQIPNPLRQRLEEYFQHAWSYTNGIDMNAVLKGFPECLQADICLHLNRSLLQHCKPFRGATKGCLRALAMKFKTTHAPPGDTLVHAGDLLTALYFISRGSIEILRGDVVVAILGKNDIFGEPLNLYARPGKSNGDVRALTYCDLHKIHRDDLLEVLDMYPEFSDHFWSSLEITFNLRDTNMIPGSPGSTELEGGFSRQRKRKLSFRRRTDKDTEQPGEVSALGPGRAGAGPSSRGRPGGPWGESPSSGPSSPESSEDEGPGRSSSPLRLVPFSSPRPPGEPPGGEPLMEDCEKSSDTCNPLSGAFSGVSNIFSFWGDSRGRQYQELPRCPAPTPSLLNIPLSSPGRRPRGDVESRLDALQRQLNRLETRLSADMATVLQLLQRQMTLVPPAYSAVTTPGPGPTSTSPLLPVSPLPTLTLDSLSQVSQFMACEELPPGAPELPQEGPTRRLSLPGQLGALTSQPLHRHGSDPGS
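U2OS cells were transduced with wild-type KCNH2 virus (2.03 x 10^8 / mL) for 4 h at room temperature, then cultured overnight at 37 C. Thallium flux was read with FluxOr dye. Rate constants were normalized to DMSO controls.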
KCNH2 3.1 block = inhibitors of human KCNH2 3.1 potassium channel isoform; U2OS KCNH2 3.1, thallium flux FluxOr; hits give low values; activity change, % (tested at about 1.8 µM); 0.95% of 340,000 active; AID 720553;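 active means maximum activity change below -70%; inconclusive means maximum activity change from -70% to -50%; inactive means maximum activity change above -50%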;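 further: thallium influx rate constant from kinetic fluorescence after stimulation buffer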
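Steps: virus added to U2OS suspension (4 h, RT, dark); medium with 10% FBS added, cells plated, 37 C overnight; FluxOr/Red40 loading buffer 45 min RT; stimulation buffer, 2 min kinetic read; rate constant normalized.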
ClpP mod = qHTS Assay for Activators of ClpP; purified B. subtilis ClpP, FRET peptide cleavage, 20 min; ATP-dependent Clp protease proteolytic subunit (Bacillus subtilis (strain 168)), P80244; 1.9% of 340,000 active; Potency, µM (titrated, usually from 57.5 µM); active means well fitted falling curve with a large enough effect; inconclusive means small, poorly fitted or top-dose-only effect; inactive means no such curve, though single readings can be large or run the other way; further: the source files actives as falling curves though it sought activators and does not explain the sign; nearly all actives have a fitted effect of over 65% in size
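Buffer: 100 mM Tris/HCl pH8, 100 mM KCl, 0.05% low protease BSA, 2.5% glycerol, 0.01% Tween-20. ClpP 10 microg/mL final; 20 min RT; delta FRET normalized to ADEP and DMSO controls.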
Chronic BCR inh = inhibitors of chronic active B-cell receptor signaling | Potency, µM (titrated, usually from 46.1 µM), usual class: inhibitors | 0.05% of 340,000 active | ABC-DLBCL IkBa-CBG/CBR reporter, luminescence ratio, 4 h | AID 493014; active means well fitted inhibition curve with a large enough effect in the signal ratio, with a control signal flat, not every such curve was filed as active; inconclusive means small, poorly fitted or top-dose-only effect, or effect the other way, or a change in a side signal; the % refers to the signal ratio
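Doxycycline induced both beetle luciferases in TMD8 lymphoma cells; IKK-driven degradation limits the IkappaBalpha-fused green signal, while red luminescence normalises for cell number and nonspecific effects. Compounds tested up to 46 uM, 4 hrs.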
LDHA block = inhibitors of human lactate dehydrogenase A | P00338 | purified LDHA, NADH/diaphorase-resazurin fluorescence; hits give low values | activity change, % (values are at about 110 or 230 µM) | 0.15% of 480,000 active; in the data active means activity change below about -30%; inconclusive means mostly about -25% to -30%
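Resorufin fluorescence (ex540/em590), read at 0 and 20 min after diaphorase/resazurin addition, reports the NADH left after a 5 min room-temperature reaction of 2 nM human LDH5 with 0.06 mM NADH and 0.2 mM pyruvate.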
Numbers stand for hits; . = inactive; ? = inconclusive; / = not tested or not shown; ! = a repeat was not active.

SMILES | 12-LOX inh | hERG WT inh | KCNH2 3.1 block | ClpP mod | Chronic BCR inh | LDHA block
O=C(Nc1c(-c2cc(=O)oc3ccc(Cl)cc23)oc2ccccc12)C1CC1 | ? | / | / | / | / | .
CCOC(=O)c1oc2ccccc2c1COC(=O)CNC(=O)c1cccc(C)c1 | ? | . | -80 | . | . | .
O=Cc1cn(-c2ccccc2)nc1-c1cc2c(ccc3ccccc32)oc1=O | . | . | . | 5.6µM | . | .
Cc1ccc(C(=O)N2CCC3(CC2)N(C)C(=O)CS3(=O)=O)cc1 | . | / | / | / | / | /
Cc1cccc(CNC(=O)c2c(OCC(C)C)cc(=O)n3c2CCCCC3)c1 | . | / | / | / | / | /
CCC(C)Nc1nc(Cl)nc(NCCOc2ccccc2)n1 (stereo not drawn) | . | . | . | 28µM | ? | .
Cc1cccc(C)c1-n1nnnc1S(=O)(=O)Cc1ccccc1Cl | . | . | -94 | . | / | .
Cc1cccn2c(Nc3ccc4c(c3)OCCO4)c(-c3ccc(Br)o3)nc12 | ? | / | / | ? | / | .
O=C(CCN1CCN(C/C=C/c2ccccc2)CC1)Nc1ccccc1 | . | . | -80 | . | . | .
CNC(=S)NCc1ccc(C(=O)OC)cc1 | ? | / | / | / | / | .
N#CC1=C(N)SC(N)=C(C#N)C1c1ccnc2ccccc12 | 4.5µM | . | . | . | . | .
CCC(C)N(C)Cc1cccc(C2(O)CCN(S(=O)(=O)c3ccc(F)c(C)c3)CC2)c1 (stereo not drawn) | . | . | -100.2 | . | . | .
CCOC(=O)[C@]12CCC=C1N(Cc1ccc3c(c1)OCO3)C(=O)[C@H](CC(=O)NCCc1ccccc1OC)C2 | 40µM | / | / | . | / | .
COc1cccc(NC(=O)CN2C(=O)COc3ccc(S(=O)(=O)N4CCCCCC4)cc32)c1 | . | . | -111.4 | . | . | .
O=C(NC(Cc1ccccc1)C(=O)Nc1ccc(N2CCOCC2)cc1)c1ccco1 (stereo not drawn) | ? | / | / | / | / | .
CC(C)COc1ccc(C(=O)N2CCN(CCc3ccccn3)CC2)cc1 | ? | / | / | . | / | .
CN(C)CCCNC(=O)/C=C/c1ccc2c(c1)OCO2 | . | -74 | . | 16µM | . | .
Cc1cc(NC(=O)CCC(=O)N(C(C(=O)NC(C)(C)C)c2ccccc2Cl)C(C)(C)C)no1 (stereo not drawn) | ? | . | -165 | / | . | .
COc1ccc(NC(=O)/C=C/c2ccc(OC(F)F)cc2)cn1 | . | . | -75 | / | . | .
Nc1c2c(nc3ccccc13)CCC2 | . | . | . | ? | . | .
FC(F)(F)c1ccccc1-c1cncnc1NCCN1CCOCC1 | 18µM | / | / | / | / | /
COc1ccc(C(=O)N2CCN(S(=O)(=O)c3ccc(F)cc3)C[C@@H]2C(=O)N[C@H]2CCCNC2=O)cc1 | . | / | / | / | / | /
Cc1cc(NC(=O)C(C)OC(=O)c2cc3c(s2)CCCCCC3)no1 (stereo not drawn) | . | / | / | / | / | .
COc1ccccc1N1CCN(CCCS(=O)(=O)c2ccc(Cl)cc2)CC1 | ? | / | / | / | / | .
COC(=O)c1cc(S(=O)(=O)NCc2cccs2)c[nH]1 | . | -244 | . | . | . | .
SMILES | 12-LOX inh | hERG WT inh | KCNH2 3.1 block | ClpP mod | Chronic BCR inh | LDHA block
CC(C)Cc1nc2oc3c(=O)[nH]cnc3c2c2c1CCC2 | . | . | . | 11µM | . | .
CC1CCCCN1Cc1c(O)ccc2c(=O)c(-c3ccc(Cl)cc3)coc12 (stereo not drawn) | . | . | . | 12.6µM | ? | .
Cc1ccc2oc3nc(C)c(C(=O)O)cc3c(=O)c2c1 | ? | . | . | 28µM | ? | .
CCN(CC)c1ccc(NS(=O)(=O)c2cc3[nH]c(=O)c(=O)[nH]c3cc2C)c(C)c1 | 45µM | / | / | . | / | .
Cc1ccc(S(=O)(=O)N2CCCCC2)cc1NC(=O)c1oc2c(F)cccc2c1C | ? | / | / | / | / | .
Oc1ccc(-c2csc(-c3cccnc3)n2)cc1O | . | . | . | / | ? | .
COc1ccc(F)cc1S(=O)(=O)NC1CCc2nnc(C3CC3)n2CC1 (stereo not drawn) | . | / | / | / | / | /
COc1ccc(OC)c(NC(=S)NCCC(c2ccccc2)c2ccccc2)c1 | 8.91µM | . | . | . | / | .
CN1CCc2c(sc3c2C(=O)NC(c2cccs2)N3)C1 (stereo not drawn) | . | . | . | 25µM | . | .
Cc1cc(NC(=O)CCN2CCN(C/C=C/c3ccccc3)CC2)ccc1Br | 6.3µM | . | -108 | . | . | .
Cc1ccc(OCc2nc3c4c(ncn3n2)-c2ccccc2CC42CCCC2)cc1 | . | . | . | ? | . | .
CN1C(=O)C2(CCN(Cc3ccccc3)C2)c2ccccc21 (stereo not drawn) | . | / | / | / | / | /
CC(C)N(C)C1CCN(C(=O)Nc2ccc(Cl)cc2)CC1 | . | . | -198 | . | ? | .
CC(CNC(=O)Cc1n[nH]c(=O)c2ccccc12)(c1ccccc1)c1ccccc1 | ? | / | / | / | / | .
COc1ccc(C2NC(=O)c3c(sc4c3CCN(C)C4)N2)cc1O (stereo not drawn) | . | / | / | ? | / | .
O=C(/C=C/C=C/c1ccccc1)c1ccc2oc3ccccc3c2c1 | ? | / | / | / | / | .
CCn1c(SCC(=O)Nc2ccccc2C(=O)OC)nnc1-c1cccc(C)c1 | . | . | -171 | . | . | .
Cc1ccc2c(c1)c1c3n2CC(=C2C(=O)OC(C)(C)OC2=O)NC3CCC1 (stereo not drawn) | 11µM | . | . | . | . | .
CC(C)C(=O)Nc1ccc(NC(=S)NC(=O)c2ccccc2F)cc1 | . | . | . | 32µM | . | .
COC(=O)C1=C(C)NC2=C(C(=O)CC(C)(C)C2)C1c1ccccn1 (stereo not drawn) | . | . | . | 28µM | . | .
COCCN(C(=O)COC(=O)/C=C/c1cccc(OC)c1)c1c(N)n(CC(C)C)c(=O)[nH]c1=O | . | . | . | 32µM | . | .
NS(=O)(=O)c1cccc(NC(=O)c2cn(Cc3ccccc3)nc2-c2ccccc2)c1 | . | / | / | / | / | .
COc1ccc(NC(=O)C(C)Nc2ccc3oc(C)nc3c2)cc1 (stereo not drawn) | ? | / | / | / | / | .
Oc1ccc(Nc2nc(-c3ccc(F)cc3F)cs2)cc1 | 7.9µM | / | / | / | / | .
Cc1cc2ccccn2c1C(=O)c1ccncc1 | . | . | . | . | . | .
COc1ccc(CC(=O)Nc2ccc([C@H]3OCC(=O)N(Cc4ccc(F)cc4)[C@@H]3CO)cc2)cc1 | . | / | / | / | / | /
O=C(Nc1ccnn1C1CCN(CCCC2CCCC2)CC1)c1ccccc1 | . | ? | . | . | . | .
